Laboratory results taken from PubChem BioAssay (NCI).
Where “and” joins values, the source holds several entries; their conditions need not be identical. Equal entries are not always repeated. Compounds without any hit were thinned out: in the full panel of roughly 83,000, 20% have a hit.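 48-hour exposure, single concentration, 96-well plates; percent growth endpoint where 0 means no net growth. Active: below 10.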 A number with no mark means an inactive call. Calls of active or inactive are those of the source. Where a SMILES comes first, the peptide text is derived from it.

Assays:
Test in all cases: NCI-60 one-dose screen, 48 h (100 = growth as untreated, 0 = no growth, -100 = all killed)
[1] = test system: NCI-H23 lung; conditions: 10 µM unless noted
[2] = test system: NCI-H226 lung; conditions: 10 µM unless noted
[3] = test system: NCI-H322M lung; conditions: 10 µM unless noted
[4] = test system: HOP-62 NSCLC; conditions: 10 µM unless noted
[5] = test system: NCI-H460 lung; conditions: 10 µM unless noted
[6] = test system: NCI-H522 lung; conditions: 10 µM
[7] = test system: 786-0 renal; conditions: 10 µM unless noted
[8] = test system: COLO 205 colon; conditions: 10 µM unless noted
[9] = test system: DU-145 prostate; conditions: 10 µM unless noted
[10] = test system: K-562 leukemia; conditions: 10 µM unless noted
[11] = test system: MALME-3M melanoma; conditions: 10 µM unless noted
[12] = test system: MDA-MB-231 breast; conditions: 10 µM unless noted
[13] = test system: RXF 393 renal; conditions: 10 µM unless noted
[14] = test system: SF-268 CNS; conditions: 10 µM unless noted
[15] = test system: SF-295 CNS; conditions: 10 µM unless noted
[16] = test system: SF-539 CNS; conditions: 10 µM unless noted
[17] = test system: UACC-257 melanoma; conditions: 10 µM unless noted
[18] = test system: M14 melanoma; conditions: 10 µM unless noted
[19] = test system: HOP-92 NSCLC; conditions: 10 µM
[20] = test system: A549/ATCC NSCLC; conditions: 10 µM unless noted

`CN(C)CC1CCCCCC(CN(C)C)C1=O` (centres undefined) gave a growth [1] of 97.2%, a growth [2] of 91.4% and a growth [3] of 116%. The growth [4] was 113%, the growth [5] was 106% and the growth [6] was -42.8% (active). The growth [7] was 89.6%, the growth [8] was -80.9% (active) and the growth [9] was 16.3%. The growth [10] was 0.401% (active), the growth [11] was -29.8% (active) and the growth [12] was 86.2%. For the same molecule, the growth [13] was -5.99% (active), the growth [14] was 97% and the growth [15] was 76.8%. For the same molecule, the growth [16] was 113%, the growth [17] was 53.1% and the growth [18] was 77.4%.

`O=C(O)CCCl` was tested, and the growth [1] was 108%, the growth [2] was 95.6% and the growth [3] was 102%. It also gave a growth [4] of 105%, a growth [5] of 106% and a growth [6] of 112%. For the same molecule, the growth [7] was 120%, the growth [8] was 119% and the growth [9] was 114%. The growth [10] was 111%, the growth [11] was 115% and the growth [12] was 125%. The growth [13] was 103%, the growth [14] was 108% and the growth [16] was 99.8%. For the same molecule, the growth [17] was 111% and the growth [18] was 129%.

In the case of `CC1(C)COC(=S)N1`, the growth [1] is reported as 101%, the growth [2] is reported as 94.5% and the growth [3] is reported as 101%. It also gave a growth [4] of 99.8%, a growth [5] of 113% and a growth [6] of 85.2%. It also gave a growth [7] of 99.7%, a growth [8] of 124% and a growth [9] of 114%. It also gave a growth [10] of 91.7%, a growth [11] of 104% and a growth [12] of 96.5%. For the same molecule, the growth [13] was 98.8%, the growth [14] was 107% and the growth [15] was 98.4%. The growth [16] was 107%, the growth [17] was 99.6% and the growth [18] was 101%.

For `O=C1CSC2=NCCN12`, the growth [1] was 87.7% and 90%, the growth [2] was 102% and 85.5% and the growth [3] was 102% and 94.5%. For the same molecule, the growth [4] was 90.9% and 95.9%, the growth [5] was 96.3% and 99.3% and the growth [6] was 59.3% and 99.1%. For the same molecule, the growth [7] was 80.7% and 61.7%, the growth [8] was 104% and 127% and the growth [9] was 111% and 107%. For the same molecule, the growth [10] was 74.2% and 76.4%, the growth [11] was 91.7% and 120% and the growth [12] was 104% and 103%. The growth [13] was 81.5% and 98.4%, the growth [14] was 97.4% and 96.9% and the growth [15] was 102% and 81%. The growth [16] was 94.3% and 91.7%, the growth [17] was 71.9% and 103% and the growth [18] was 90.1% and 91.6%.

`NC(=O)NCCCC(N)C(=O)O` (centres undefined) gave a growth [1] of 103%, a growth [2] of 98.2% and a growth [3] of 88.6%. For the same molecule, the growth [4] was 98.4%, the growth [5] was 108% and the growth [7] was 101%. It also gave a growth [8] of 106%, a growth [9] of 101% and a growth [10] of 97.9%. It also gave a growth [11] of 93.1%, a growth [12] of 104% and a growth [13] of 106%. The growth [14] was 104%, the growth [15] was 117% and the growth [16] was 103%. The growth [17] was 102% and the growth [18] was 100%.

`NC(Cc1ccccc1)C(=O)NC(Cc1ccccc1)C(=O)O` (stereo not drawn) (H-Phe-Phe-OH; configuration not given here) was tested, and the growth [1] was 97.1% and 105%, the growth [2] was 95.6% and 93% and the growth [3] was 94.6% and 100%. The growth [4] was 91.1% and 100%, the growth [5] was 104% and the growth [6] was 87.3% and 99.4%. For the same molecule, the growth [7] was 111% and 104%, the growth [8] was 107% and 110% and the growth [9] was 111% and 106%. The growth [10] was 97.9% and 114%, the growth [11] was 99.4% and the growth [12] was 115% and 108%. The growth [13] was 105%, the growth [14] was 101% and 106% and the growth [15] was 107% and 99.4%. For the same molecule, the growth [16] was 101% and 92.6%, the growth [17] was 88.2% and 92.8% and the growth [18] was 103% and 97.1%.

With `CC1=C/C(O)CC(=O)Cc2nc(co2)C(=O)N2CCC=C2C(=O)OC(C(C)C)C(C)/C=C\C(=O)NC/C=C\1` (centres undefined) the growth [1] was 78.7%, the growth [2] was 82.9% and the growth [3] was 102%. For the same molecule, the growth [5] was 102%, the growth [19] was 88.7% and the growth [6] was 21.8%. For the same molecule, the growth [7] was 2.53% (active), the growth [8] was 74.3% and the growth [9] was 90.7%. For the same molecule, the growth [10] was 48.4%, the growth [11] was 125% and the growth [12] was 98.6%. For the same molecule, the growth [13] was 93.6%, the growth [14] was 93.3% and the growth [15] was 101%. It also gave a growth [16] of 104%, a growth [17] of 75.4% and a growth [18] of 15.4%.

`CCCCNc1ccc(Nc2ccccc2)cc1` gave a growth [1] of 41.7%, a growth [2] of 73.3% and a growth [3] of 98.3%. The growth [4] was 106%, the growth [5] was 76.7% and the growth [6] was 31.2%. For the same molecule, the growth [7] was 92.9%, the growth [8] was 85% and the growth [9] was 84%. For the same molecule, the growth [10] was 48.9%, the growth [11] was 54.8% and the growth [12] was 64.4%. For the same molecule, the growth [13] was 83.9%, the growth [14] was 110% and the growth [15] was 56.3%. It also gave a growth [16] of 83.8%, a growth [17] of 62.7% and a growth [18] of 87.5%.

`ClCCOCCOc1ccc(C2CCCCC2)cc1` showed a growth [1] of 113%, a growth [2] of 92.4% and a growth [3] of 121%. For the same molecule, the growth [4] was 92.3%, the growth [5] was 106% and the growth [6] was 93.8%. For the same molecule, the growth [7] was 88.8%, the growth [8] was 111% and the growth [9] was 102%. For the same molecule, the growth [10] was 118%, the growth [12] was 103% and the growth [13] was 101%. The growth [14] was 109%, the growth [15] was 97.1% and the growth [16] was 102%. The growth [17] was 91.2% and the growth [18] was 108%.

Molecule `O=c1n(CC2CO2)c(=O)n(CC2CO2)c(=O)n1CC1CO1` (centres undefined) has a growth [1] of 69.2%, a growth [2] of 80.1% and a growth [3] of 70.4%. For the same molecule, the growth [4] was 57%, the growth [5] was 19.2% and the growth [6] was 45.1%. The growth [7] was 44.7%, the growth [8] was 74.8% and the growth [9] was 25.7%. It also gave a growth [10] of 81.3%, a growth [11] of 70.7% and a growth [12] of 107%. For the same molecule, the growth [13] was 64.2%, the growth [14] was 47.9% and the growth [15] was 13.9%. It also gave a growth [16] of 28.6%, a growth [17] of 61.4% and a growth [18] of 61.9%.

`Cl` showed a growth [1] of 97.5%, a growth [2] of 105% and a growth [5] of 107%. For the same molecule, the growth [7] was 104%, the growth [8] was 115% and the growth [9] was 119%. It also gave a growth [11] of 116%, a growth [12] of 115% and a growth [13] of 117%. The growth [14] was 116%, the growth [15] was 99.2% and the growth [16] was 111%. For the same molecule, the growth [17] was 105% and the growth [18] was 107%.

`OCCN1CCCCCCC1` gave a growth [1] of 105%, a growth [2] of 93.8% and a growth [3] of 101%. It also gave a growth [4] of 99.5%, a growth [5] of 106% and a growth [7] of 101%. It also gave a growth [8] of 104%, a growth [9] of 113% and a growth [10] of 105%. It also gave a growth [11] of 96%, a growth [12] of 99.5% and a growth [13] of 100%. The growth [14] was 107%, the growth [15] was 95.9% and the growth [16] was 98.7%. The growth [18] was 92.3%.

`COc1ccc(Nc2ccc3ccccc3c2)cc1` gave a growth [1] of 81.5%, a growth [2] of 81% and a growth [4] of 67.9%. For the same molecule, the growth [5] was 94.1%, the growth [7] was 84.3% and the growth [8] was 94%. For the same molecule, the growth [9] was 83.2%, the growth [10] was 31.6% and the growth [12] was 77.9%. The growth [13] was 58.6%, the growth [14] was 81.2% and the growth [15] was 79.6%. It also gave a growth [16] of 93.1% and a growth [18] of 72.9%.

Work on `OC1COC(OCc2ccccc2)C(O)C1O` (centres undefined) yielded a growth [1] of 106%, a growth [2] of 98.1% and a growth [3] of 90.6%. The growth [4] was 101%, the growth [5] was 106% and the growth [7] was 105%. For the same molecule, the growth [8] was 115%, the growth [9] was 105% and the growth [10] was 97.9%. It also gave a growth [11] of 78.7%, a growth [12] of 109% and a growth [13] of 103%. The growth [14] was 106%, the growth [15] was 101% and the growth [16] was 105%. The growth [18] was 96.8%.

`CC(=O)OC(C)C(=O)NCC(C)O` (centres undefined) was tested, and the growth [1] was 100%, the growth [3] was 90.7% and the growth [4] was 100%. It also gave a growth [5] of 98.2%, a growth [6] of 109% and a growth [20] of 108%. The growth [7] was 94.9%, the growth [8] was 107% and the growth [9] was 104%. The growth [10] was 97.9%, the growth [11] was 108% and the growth [12] was 124%. For the same molecule, the growth [13] was 113%, the growth [14] was 100% and the growth [16] was 102%. The growth [17] was 108% and the growth [18] was 97.8%.
